Common to all, as to experiment: PBM; 200 nM protein, PBS
Holding throughout (details): dsDNA, one strand shown

The target of assay [1] is ALX1 (Homo sapiens, UniProt Q15699 118-204, L144V).
Assay [2] deals with ALX1 (Homo sapiens, UniProt Q15699 118-204, L144R).
The target in assay [3] is ALX1 (Homo sapiens, UniProt Q15699 118-204).
Assay [4] has as its target ALX3 (Homo sapiens, UniProt O95076 139-225, N203Q).
The target in assay [5] is ALX3 (Homo sapiens, UniProt O95076 139-225).
In assay [6] the target is ALX3 (Homo sapiens, UniProt O95076 139-225, L168Q).
Sequence of ALX3 (Homo sapiens, UniProt O95076 139-225, L168Q) (O95076 139-225 L168Q): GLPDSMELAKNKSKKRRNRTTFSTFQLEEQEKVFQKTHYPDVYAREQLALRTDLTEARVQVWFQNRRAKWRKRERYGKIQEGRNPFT
Assay [7] deals with ALX3 (Homo sapiens, UniProt O95076 139-225, L168V).
Sequence of ALX3 (Homo sapiens, UniProt O95076 139-225, L168V) (O95076 139-225 L168V): as the sequence (O95076 139-225 L168Q) above, with Q30V counted along it
Assay [8] has as its target ALX3 (Homo sapiens, UniProt O95076 139-225, N203S).
Assay [9] addresses PROP1 (Homo sapiens, UniProt O75360 56-141).
Assay [10] addresses PROP1 (Homo sapiens, UniProt O75360 56-141, R99H).
Assay [11] addresses PROP1 (Homo sapiens, UniProt O75360 56-141, F88S).
For assay [12], the target named is HOXD13 (Homo sapiens, UniProt P35453 263-343, T313R).
Sequence of HOXD13 (Homo sapiens, UniProt P35453 263-343, T313R) (P35453 263-343 T313R): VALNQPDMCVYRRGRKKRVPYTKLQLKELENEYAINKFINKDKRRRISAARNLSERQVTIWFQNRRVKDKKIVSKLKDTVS
Assay [13] deals with HOXD13 (Homo sapiens, UniProt P35453 263-343).
Sequence of HOXD13 (Homo sapiens, UniProt P35453 263-343) (P35453 263-343): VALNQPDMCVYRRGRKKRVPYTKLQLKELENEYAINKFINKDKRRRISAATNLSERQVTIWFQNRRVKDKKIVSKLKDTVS
Assay [14] concerns the target HOXD13 (Homo sapiens, UniProt P35453 263-343, T313A).

Results on 32 sequences are retold here after publication PMC11006913.

Sequence of ALX3 (Homo sapiens, UniProt O95076 139-225, N203S) (O95076 139-225 N203S): as the sequence (O95076 139-225 L168Q) above, with Q30L, N65S counted along it
Sequence of ALX3 (Homo sapiens, UniProt O95076 139-225) (O95076 139-225): as the sequence (O95076 139-225 L168Q) above, with Q30L counted along it
Sequence of ALX3 (Homo sapiens, UniProt O95076 139-225, N203Q) (O95076 139-225 N203Q): as the sequence (O95076 139-225 L168Q) above, with Q30L, N65Q counted along it
Sequence of ALX1 (Homo sapiens, UniProt Q15699 118-204, L144R) (Q15699 118-204 L144R): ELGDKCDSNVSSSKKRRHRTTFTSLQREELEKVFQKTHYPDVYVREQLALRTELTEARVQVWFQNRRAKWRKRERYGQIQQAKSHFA
Sequence of ALX1 (Homo sapiens, UniProt Q15699 118-204, L144V) (Q15699 118-204 L144V): as the sequence (Q15699 118-204 L144R) above, with R27V counted along it
Sequence of ALX1 (Homo sapiens, UniProt Q15699 118-204) (Q15699 118-204): as the sequence (Q15699 118-204 L144R) above, with R27L counted along it
Sequence of HOXD13 (Homo sapiens, UniProt P35453 263-343, T313A) (P35453 263-343 T313A): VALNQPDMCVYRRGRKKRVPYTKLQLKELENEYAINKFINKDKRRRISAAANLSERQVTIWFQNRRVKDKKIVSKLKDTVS
Sequence of PROP1 (Homo sapiens, UniProt O75360 56-141, F88S) (O75360 56-141 F88S): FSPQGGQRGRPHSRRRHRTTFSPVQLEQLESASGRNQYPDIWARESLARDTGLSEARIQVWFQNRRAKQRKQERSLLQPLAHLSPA
Sequence of PROP1 (Homo sapiens, UniProt O75360 56-141) (O75360 56-141): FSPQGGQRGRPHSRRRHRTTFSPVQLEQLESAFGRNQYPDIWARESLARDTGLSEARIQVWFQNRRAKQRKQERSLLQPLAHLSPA
Sequence of PROP1 (Homo sapiens, UniProt O75360 56-141, R99H) (O75360 56-141 R99H): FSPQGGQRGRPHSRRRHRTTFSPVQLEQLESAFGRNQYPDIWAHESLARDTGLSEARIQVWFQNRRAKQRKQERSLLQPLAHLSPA

AGAAGGGC: the binding signal was 6.58 upbm affinity estimate (log intensity, higher = more binding, comparable within an allelic series) in the assay with ALX1 [1]; 6.68 upbm affinity estimate (log intensity, higher = more binding, comparable within an allelic series) with ALX1 [2]; 6.45 upbm affinity estimate (log intensity, higher = more binding, comparable within an allelic series) with ALX1 [3].
For the sequence CCTCAATC, the binding signal with ALX1 [1] was 7.8 upbm affinity estimate (log intensity, higher = more binding, comparable within an allelic series); in the assay with ALX1 [2] it was 7.78 upbm affinity estimate (log intensity, higher = more binding, comparable within an allelic series); with ALX1 [3], 7.96 upbm affinity estimate (log intensity, higher = more binding, comparable within an allelic series).
For CACCTTCG, the binding signal with ALX1 [1] was 6.61 upbm affinity estimate (log intensity, higher = more binding, comparable within an allelic series); in the assay with ALX1 [2], 6.38 upbm affinity estimate (log intensity, higher = more binding, comparable within an allelic series); with ALX1 [3], 6.33 upbm affinity estimate (log intensity, higher = more binding, comparable within an allelic series).
Consider CTGGGCGA, for which the binding signal with ALX1 [1] is 6.34 upbm affinity estimate (log intensity, higher = more binding, comparable within an allelic series); with ALX1 [2], 6.37 upbm affinity estimate (log intensity, higher = more binding, comparable within an allelic series); in the assay with ALX1 [3], 6.87 upbm affinity estimate (log intensity, higher = more binding, comparable within an allelic series).
Take CAATATTC: the binding signal with ALX1 [1] is 8.3 upbm affinity estimate (log intensity, higher = more binding, comparable within an allelic series); with ALX1 [2], 8.42 upbm affinity estimate (log intensity, higher = more binding, comparable within an allelic series); with ALX1 [3], 8.48 upbm affinity estimate (log intensity, higher = more binding, comparable within an allelic series).
For AGCGCAGC, the binding signal with ALX1 [1] was 6.5 upbm affinity estimate (log intensity, higher = more binding, comparable within an allelic series); with ALX1 [2], 6.49 upbm affinity estimate (log intensity, higher = more binding, comparable within an allelic series); with ALX1 [3], 6.42 upbm affinity estimate (log intensity, higher = more binding, comparable within an allelic series).
GTAGGTAA: the binding signal with ALX1 [1] is 8.26 upbm affinity estimate (log intensity, higher = more binding, comparable within an allelic series); in the assay with ALX1 [3], 8.54 upbm affinity estimate (log intensity, higher = more binding, comparable within an allelic series).
With CGACTGCC, the binding signal with ALX1 [1] is 6.48 upbm affinity estimate (log intensity, higher = more binding, comparable within an allelic series); with ALX1 [2] it was 6.43 upbm affinity estimate (log intensity, higher = more binding, comparable within an allelic series); with ALX1 [3] it was 6.37 upbm affinity estimate (log intensity, higher = more binding, comparable within an allelic series).
ATAATAAG: in the assay with ALX3 [4], the binding signal is 8.64 upbm affinity estimate (log intensity, higher = more binding, comparable within an allelic series).
Take CCAGACTC: the binding signal in the assay with ALX1 [1] is 6.24 upbm affinity estimate (log intensity, higher = more binding, comparable within an allelic series); in the assay with ALX1 [2] it was 6.47 upbm affinity estimate (log intensity, higher = more binding, comparable within an allelic series); in the assay with ALX1 [3], 6.13 upbm affinity estimate (log intensity, higher = more binding, comparable within an allelic series).
With GGCTAGGA, the binding signal was 6.64 upbm affinity estimate (log intensity, higher = more binding, comparable within an allelic series) with ALX1 [1]; 6.63 upbm affinity estimate (log intensity, higher = more binding, comparable within an allelic series) with ALX1 [2]; 6.34 upbm affinity estimate (log intensity, higher = more binding, comparable within an allelic series) with ALX1 [3].
On to CCGACTGC, for which the binding signal is 6.5 upbm affinity estimate (log intensity, higher = more binding, comparable within an allelic series) with ALX1 [1]; 6.49 upbm affinity estimate (log intensity, higher = more binding, comparable within an allelic series) with ALX1 [2]; 6.52 upbm affinity estimate (log intensity, higher = more binding, comparable within an allelic series) with ALX1 [3].
AGCTACGA: the binding signal with ALX1 [1] is 6.35 upbm affinity estimate (log intensity, higher = more binding, comparable within an allelic series); with ALX1 [2], 6.56 upbm affinity estimate (log intensity, higher = more binding, comparable within an allelic series); with ALX1 [3] it was 6.35 upbm affinity estimate (log intensity, higher = more binding, comparable within an allelic series).
For TAATAATA, the binding signal with ALX3 [4] was 8.57 upbm affinity estimate (log intensity, higher = more binding, comparable within an allelic series).
For CGCCTTCC, the binding signal with ALX1 [1] is 6.24 upbm affinity estimate (log intensity, higher = more binding, comparable within an allelic series); with ALX1 [2] it was 6.38 upbm affinity estimate (log intensity, higher = more binding, comparable within an allelic series); with ALX1 [3], 6.08 upbm affinity estimate (log intensity, higher = more binding, comparable within an allelic series).
Consider AACTAAGT, for which the binding signal was 8.49 upbm affinity estimate (log intensity, higher = more binding, comparable within an allelic series) with ALX1 [1] and 8.92 upbm affinity estimate (log intensity, higher = more binding, comparable within an allelic series) in the assay with ALX1 [3].
With GTTATACA, the binding signal in the assay with ALX1 [1] was 8.24 upbm affinity estimate (log intensity, higher = more binding, comparable within an allelic series); with ALX1 [2] it was 8.23 upbm affinity estimate (log intensity, higher = more binding, comparable within an allelic series); in the assay with ALX1 [3] it was 8.43 upbm affinity estimate (log intensity, higher = more binding, comparable within an allelic series).
With TATAATAA, the binding signal in the assay with ALX3 [4] is 8.61 upbm affinity estimate (log intensity, higher = more binding, comparable within an allelic series).
For AGATCATC, the binding signal in the assay with ALX1 [1] is 7.78 upbm affinity estimate (log intensity, higher = more binding, comparable within an allelic series); in the assay with ALX1 [2], 7.76 upbm affinity estimate (log intensity, higher = more binding, comparable within an allelic series); with ALX1 [3] it was 7.9 upbm affinity estimate (log intensity, higher = more binding, comparable within an allelic series).
Regarding GGAGAAAC, the binding signal with ALX1 [1] is 6.41 upbm affinity estimate (log intensity, higher = more binding, comparable within an allelic series); with ALX1 [2], 6.7 upbm affinity estimate (log intensity, higher = more binding, comparable within an allelic series); with ALX1 [3], 6.58 upbm affinity estimate (log intensity, higher = more binding, comparable within an allelic series).
Turning to GACTCCCC, the binding signal is 6.43 upbm affinity estimate (log intensity, higher = more binding, comparable within an allelic series) with ALX1 [1]; 6.48 upbm affinity estimate (log intensity, higher = more binding, comparable within an allelic series) in the assay with ALX1 [2]; 6.25 upbm affinity estimate (log intensity, higher = more binding, comparable within an allelic series) with ALX1 [3].
Take AGTTACTG: the binding signal was 8.01 upbm affinity estimate (log intensity, higher = more binding, comparable within an allelic series) with ALX1 [1]; 7.88 upbm affinity estimate (log intensity, higher = more binding, comparable within an allelic series) with ALX1 [2]; 8.32 upbm affinity estimate (log intensity, higher = more binding, comparable within an allelic series) in the assay with ALX1 [3].
With CCGTATTA, the binding signal was 8.94 upbm affinity estimate (log intensity, higher = more binding, comparable within an allelic series) with ALX1 [1]; 8.73 upbm affinity estimate (log intensity, higher = more binding, comparable within an allelic series) in the assay with ALX1 [2]; 9.27 upbm affinity estimate (log intensity, higher = more binding, comparable within an allelic series) with ALX1 [3].
Regarding ACCCGCGT, the binding signal in the assay with ALX1 [1] is 6.47 upbm affinity estimate (log intensity, higher = more binding, comparable within an allelic series); in the assay with ALX1 [2], 6.51 upbm affinity estimate (log intensity, higher = more binding, comparable within an allelic series); with ALX1 [3] it was 6.45 upbm affinity estimate (log intensity, higher = more binding, comparable within an allelic series).
Consider CCTTTAAC, for which the binding signal is 8.41 upbm affinity estimate (log intensity, higher = more binding, comparable within an allelic series) with ALX1 [1]; 8.36 upbm affinity estimate (log intensity, higher = more binding, comparable within an allelic series) in the assay with ALX1 [2]; 8.65 upbm affinity estimate (log intensity, higher = more binding, comparable within an allelic series) in the assay with ALX1 [3].
In the case of GGCAGTTA, the binding signal was 8.06 upbm affinity estimate (log intensity, higher = more binding, comparable within an allelic series) in the assay with ALX3 [4]; 9.02 upbm affinity estimate (log intensity, higher = more binding, comparable within an allelic series) with ALX3 [5]; 8.19 upbm affinity estimate (log intensity, higher = more binding, comparable within an allelic series) in the assay with ALX3 [6]; 8.14 upbm affinity estimate (log intensity, higher = more binding, comparable within an allelic series) with ALX3 [7]; 8.16 upbm affinity estimate (log intensity, higher = more binding, comparable within an allelic series) with ALX3 [8].
Consider ACCCCCGC, for which the binding signal was 7.74 upbm affinity estimate (log intensity, higher = more binding, comparable within an allelic series) with ALX3 [4]; 7.66 upbm affinity estimate (log intensity, higher = more binding, comparable within an allelic series) with ALX3 [5]; 6.56 upbm affinity estimate (log intensity, higher = more binding, comparable within an allelic series) with PROP1 [9]; 6.52 upbm affinity estimate (log intensity, higher = more binding, comparable within an allelic series) in the assay with PROP1 [10]; 7.66 upbm affinity estimate (log intensity, higher = more binding, comparable within an allelic series) with ALX3 [6]; 7.68 upbm affinity estimate (log intensity, higher = more binding, comparable within an allelic series) with ALX3 [7]. Also, the binding signal was 6.34 upbm affinity estimate (log intensity, higher = more binding, comparable within an allelic series) with PROP1 [11] and 7.73 upbm affinity estimate (log intensity, higher = more binding, comparable within an allelic series) in the assay with ALX3 [8].
ACCCGGGT: the binding signal was 7.83 upbm affinity estimate (log intensity, higher = more binding, comparable within an allelic series) with ALX3 [4]; 8.06 upbm affinity estimate (log intensity, higher = more binding, comparable within an allelic series) in the assay with ALX3 [5]; 8.02 upbm affinity estimate (log intensity, higher = more binding, comparable within an allelic series) in the assay with ALX3 [6]; 7.92 upbm affinity estimate (log intensity, higher = more binding, comparable within an allelic series) in the assay with ALX3 [7]; 7.9 upbm affinity estimate (log intensity, higher = more binding, comparable within an allelic series) with ALX3 [8].
As for TTATTAAA, the binding signal in the assay with ALX3 [4] is 8.64 upbm affinity estimate (log intensity, higher = more binding, comparable within an allelic series); in the assay with HOXD13 [12] it was 10.8 upbm affinity estimate (log intensity, higher = more binding, comparable within an allelic series); with HOXD13 [13], 11.9 upbm affinity estimate (log intensity, higher = more binding, comparable within an allelic series); in the assay with HOXD13 [14] it was 11.7 upbm affinity estimate (log intensity, higher = more binding, comparable within an allelic series); with ALX3 [8], 8.68 upbm affinity estimate (log intensity, higher = more binding, comparable within an allelic series).
ACCGCGGT: the binding signal in the assay with ALX3 [4] is 7.85 upbm affinity estimate (log intensity, higher = more binding, comparable within an allelic series); in the assay with ALX3 [5], 8.03 upbm affinity estimate (log intensity, higher = more binding, comparable within an allelic series); with ALX3 [6] it was 7.86 upbm affinity estimate (log intensity, higher = more binding, comparable within an allelic series); with ALX3 [7], 7.92 upbm affinity estimate (log intensity, higher = more binding, comparable within an allelic series); in the assay with ALX3 [8] it was 7.86 upbm affinity estimate (log intensity, higher = more binding, comparable within an allelic series).
For the sequence CCTAACAG, the binding signal is 8.02 upbm affinity estimate (log intensity, higher = more binding, comparable within an allelic series) with ALX3 [4]; 8.92 upbm affinity estimate (log intensity, higher = more binding, comparable within an allelic series) with ALX3 [5]; 8.23 upbm affinity estimate (log intensity, higher = more binding, comparable within an allelic series) in the assay with ALX3 [6]; 8.19 upbm affinity estimate (log intensity, higher = more binding, comparable within an allelic series) in the assay with ALX3 [7]; 8.09 upbm affinity estimate (log intensity, higher = more binding, comparable within an allelic series) with ALX3 [8].
For AATATTCG, the binding signal with ALX3 [4] was 8.28 upbm affinity estimate (log intensity, higher = more binding, comparable within an allelic series); in the assay with ALX3 [5], 9.33 upbm affinity estimate (log intensity, higher = more binding, comparable within an allelic series).
